From PubChem BioAssay
Hits are enriched below; roughly 6% of the tested compounds scored in any of these assays.
D1 ag: human D1 receptor agonism; activation, % at 2 µM; P21728; 360,000 compounds, 1% hits; HEK293 T-REx D1 cells, calcium flux, agonist mode; in the data active = activation above about 30%; note: 0% is about no effect
Target sequence (P21728 whole entry, looked up): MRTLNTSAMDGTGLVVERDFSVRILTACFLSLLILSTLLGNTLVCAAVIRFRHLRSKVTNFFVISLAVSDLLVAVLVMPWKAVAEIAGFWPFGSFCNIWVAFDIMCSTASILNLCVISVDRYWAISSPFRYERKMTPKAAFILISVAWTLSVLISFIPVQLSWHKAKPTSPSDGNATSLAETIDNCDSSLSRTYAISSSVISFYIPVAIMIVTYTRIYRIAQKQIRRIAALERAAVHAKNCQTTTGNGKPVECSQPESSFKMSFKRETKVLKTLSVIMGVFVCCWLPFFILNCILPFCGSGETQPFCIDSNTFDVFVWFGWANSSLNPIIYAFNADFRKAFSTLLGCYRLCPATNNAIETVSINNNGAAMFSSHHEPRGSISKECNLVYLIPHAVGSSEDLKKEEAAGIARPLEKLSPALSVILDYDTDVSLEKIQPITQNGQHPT
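Inducible HEK293 T-REx D1 cells, force-coupled to calcium signalling, were plated at 4000 cells/well with tetracycline and held overnight at 30 C. After no-wash calcium dye loading, compound-evoked calcium rise over 180 s flagged agonists.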
D1 antag: human D1 dopamine receptor antagonism; P21728; HEK293 TREx D1 cells, calcium flux, dopamine EC80; stronger effect = lower value; activity change, negative = inhibition, % at 10 µM; 360,000 compounds, 3.2% hits; AID 504652; in the data active = activity change below about -30%; note: % is set by controls: 0 for no effect and ±100 for the full control effect
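HEK293 T-REx cells expressing inducible, force-coupled D1 receptor; no-wash Ca dye, 30–90 min RT. Cmpd → 180 s read at 1 Hz → EC80 DA → 180 s read.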
D3 ag: agonists of human D3 dopamine receptor; P35462; D3R DiscoveRx beta-arrestin cells, luminescence, 90 min; max activation, %; 410,000 compounds, 0.58% hits; in the data active = max activation above about 30%; note: 0% is about no effect
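Agonist-mode cell screen: cells plated at 1500/well and incubated overnight at 37 °C, then exposed to library compounds for 90 min at 37 °C. Detection reagent was added for 30–60 min at room temperature, and luminescence was read.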
D1 potentiator: potentiators of human D1 dopamine receptor | AID 504651 | HEK293 TREx D1 cells, calcium flux, dopamine EC20 potentiation | 360,000 compounds, 0.036% hits | potentiation, % at 10 µM | P21728; in the data active = potentiation above about 30%; note: 0% is about no effect
D3 antag: antagonists of human D3 dopamine receptor | P35462 | D3R cells, DiscoveRx beta-arrestin luminescence, antagonist mode; stronger effect = lower value | max response, negative = inhibition, % | 360,000 compounds, 2.5% hits | AID 652054; in the data active = max response below about -50%; note: % is set by controls: 0 for no effect and ±100 for the full control effect
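Cells expressing the human receptor were seeded at 1500 cells/well, incubated overnight at 37 degrees C in 5% CO2, then exposed to library compounds with dopamine controls for 90 minutes at 37 degrees C before luminescent detection.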
The depositor's hits bear a star; ! = not confirmed by another sample.

Results for COc1ccc(C(C#N)CC(=O)c2ccc(OCc3ccccc3)c(OC)c2)cc1OC (stereo not given) ?
D3 ag: 5; D3 antag: 37

How did COCC(C)NC(=O)NC(=O)c1ccc(Cl)cc1 (stereo not given) do in these assays?
D1 ag: -2; D1 antag: 36; D3 ag: -5; D1 potentiator: -2; D3 antag: -104*

What do the screens show for `COc1cccc(NC(=O)Nc2ccc3snnc3c2)c1`?
D1 ag: 37*; D1 antag: -19; D3 ag: 4; D1 potentiator: -3

How did CCOC(=O)c1c(NC(=O)c2cc3ccccc3c(=O)o2)sc2c1CCC(C(C)(C)C)C2 (stereo not given) do in these assays?
D1 ag: 0; D1 antag: 8; D3 ag: -5; D1 potentiator: 1

Results for CCOc1cc(C(=O)Nc2ccc(N3CCOCC3)cc2)cc(Br)c1OC ?
D1 ag: 0; D1 antag: 9; D3 ag: 2; D1 potentiator: -2; D3 antag: 0

What do the screens show for `Cc1ccccc1OCCC(=O)OCC(=O)NCCNC(=O)COC(=O)CCOc1ccccc1C`?
D1 ag: 14; D1 antag: -43*; D3 ag: 8; D1 potentiator: -5; D3 antag: -16

Results for O=C1OC2(c3ccccc31)c1cc(Br)c(O)c(Br)c1Oc1c2cc(Br)c(O)c1Br ?
D3 ag: 1

What do the screens show for `CC(=O)c1cc(C)ccc1OC(=O)CN1C(=O)c2ccccc2C1=O`?
D1 ag: 12; D1 antag: 5; D3 ag: -2; D1 potentiator: -2; D3 antag: -19

How did CCN1CCC(O)(/C=C/c2ccc(C(C)C)cc2)C(C(=O)/C=C/c2ccc(C(C)C)cc2)C1 (stereo not given) do in these assays?
D3 ag: -9; D3 antag: -66*

Results for CC(=O)Nc1ccc(NC(=O)CSc2ccc(-c3sc(C)nc3C)nn2)cc1 ?
D1 ag: 0; D1 antag: -5; D3 ag: 5; D1 potentiator: 0; D3 antag: 12

Results for Cc1c(C(=O)N/N=C/c2ccc(-c3ccccc3[N+](=O)[O-])o2)sc(N)c1C#N ?
D1 ag: 0; D1 antag: -62*; D3 ag: -4; D1 potentiator: -10; D3 antag: -9

What do the screens show for `CCCCNC(=S)Nc1ccc(F)cc1`?
D1 ag: 1; D1 antag: 3; D3 ag: 5; D1 potentiator: -2; D3 antag: 9

What do the screens show for `COc1ccc(-n2c(C)nc3cc(C(=O)NC4CCCCCC4)ccc32)cc1`?
D1 ag: 8; D1 antag: -1; D3 ag: -9; D1 potentiator: -6

Results for c1ccc(-c2ccncn2)cc1 ?
D3 ag: 1; D3 antag: 1

How did COc1ccc(NC(=O)c2oc3ccccc3c2NC(=O)C2CCCCC2)c(OC)c1 do in these assays?
D1 ag: 2; D1 antag: -2; D3 ag: -3; D1 potentiator: 1

How did COc1cc2c(cc1O)C(Cc1ccc(O)cc1)NCC2 (stereo not given) do in these assays?
D1 ag: -1; D1 antag: -76*; D3 ag: -69; D1 potentiator: -12; D3 antag: -107*

What do the screens show for `CCOC(=O)c1c(C)[nH]c(C)c1S(=O)(=O)N1CCN(c2ccccc2OC)CC1`?
D1 ag: 0; D1 antag: 2; D3 ag: -18; D1 potentiator: 7

How did O=C(c1ccc([N+](=O)[O-])o1)N1CCN(c2nc3c(F)cc(F)cc3s2)CC1 do in these assays?
D1 ag: 3; D1 antag: -31*; D3 ag: 2; D1 potentiator: -7; D3 antag: 0

How did CCCCN(C=O)c1c(CC)nc2ccc(C(=O)Nc3cc(-c4ccccc4)ccc3OC)cn12 do in these assays?
D3 ag: -9; D3 antag: 1

Results for Cc1ccc(N2C(=O)CSC23C(=O)N(CC(=O)Nc2ccccc2F)c2ccccc23)cc1C (stereo not given) ?
D1 ag: 9; D1 antag: -32*; D3 ag: 0; D1 potentiator: -4

How did Cc1ccc(C)c(N2N=C(C(=O)NCCN3C(=O)S/C(=C\c4cccnc4)C3=O)CCC2=O)c1 do in these assays?
D1 ag: 0; D1 antag: -9; D3 ag: -6; D1 potentiator: 8; D3 antag: 0

Results for O=C1CCCCC1C(O)c1ccc(Cl)cc1 (stereo not given) ?
D1 ag: 1; D1 antag: -74*; D1 potentiator: -12

Results for N/C(CC(=O)Nc1cc(C(F)(F)F)ccc1Cl)=N\O ?
D1 ag: 12; D1 antag: -7; D3 ag: -2; D1 potentiator: -2; D3 antag: -17

How did O=C(O)CCc1[nH]c2ccccc2c1Sc1ccccc1 do in these assays?
D1 ag: 0; D1 antag: -4; D3 ag: -19; D1 potentiator: 0; D3 antag: -67*

Results for CSc1nnc2[nH]c(=O)cc(C)n12 ?
D1 ag: 2; D3 ag: -5; D1 potentiator: 0

What do the screens show for `CCOC(=O)C1CCN(c2cc(C)nc3c(-c4ccccc4OC)c(C)nn23)CC1`?
D1 ag: 0; D1 antag: -1; D3 ag: 7; D1 potentiator: -3

What do the screens show for `CCN(CC)c1ccc2cc(C(N)=O)c(=N)oc2c1`?
D1 ag: 27; D1 antag: -3; D3 ag: -2; D1 potentiator: 4; D3 antag: 0

What do the screens show for `Cc1ccc(S(=O)(=O)N2CCCCC2)cc1NC(=O)CNCc1ccco1`?
D1 ag: 6; D1 antag: -4; D3 ag: 38*; D1 potentiator: -4; D3 antag: 1

Results for CCOc1ccc(-n2c(SCC(=O)N3CCc4ccccc43)nc3c([nH]c4ccccc43)c2=O)cc1 ?
D1 ag: 0; D1 antag: 15; D3 ag: -5; D1 potentiator: 1

What do the screens show for `Cc1nc(C(=O)NCc2ccccc2)sc1C1(C)CC(c2ccccc2)=NO1` (stereo not given)?
D1 ag: 39*; D1 antag: 30; D3 ag: -18; D1 potentiator: -8; D3 antag: -50*

Results for CCOc1ccc(NS(=O)(=O)c2c(C)nc3sc(CC)nn3c2=O)cc1 ?
D1 ag: 5; D1 antag: -8; D3 ag: 0; D1 potentiator: 4; D3 antag: -53*

Results for COc1ccc(C)cc1NC(=O)Cn1c(=O)nc(-c2ccccc2F)c2cc(Cl)ccc21 ?
D1 ag: -1; D1 antag: -8; D3 ag: 10; D1 potentiator: 1

How did COc1cccc(C2C(C(=O)Nc3ccccc3OC)=C(C)Nc3nc(-c4ccco4)nn32)c1 (stereo not given) do in these assays?
D1 ag: 0; D1 antag: -2; D3 ag: 3; D1 potentiator: -4
